± gives the standard deviation.
Experiments:
[1] = system: MILI (PIWIL2) piRISC loaded with L1MC piRNA (26 nt); test: pre-steady-state target cleavage rate (min^-1); guide: L1MC piRNA 5'p-UAACUAAAUACUAUGCAAGCUGUAGG; higher = faster piRNA-guided slicing of the target
Method in brief: (§1)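 The pre-steady-state cleavage rate was obtained by Cleave-'n-Seq with a burst-and-steady-state fit. A transcribed, DNA-blocked target RNA library (0.1 nM) was mixed with 1 nM active affinity-purified piRISC carrying one synthetic guide, with or without 500 nM GTSF1 partner protein, in HEPES–potassium acetate buffer at 33 °C for 0–8 or 0–960 min. Uncleaved targets were sequenced and normalised to depth and to weakly complementary targets, with three trials pooled and k3 capped at 0.0001 min^-1.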

[2] = system: EfPiwi piRISC loaded with L1MC piRNA (26 nt); test: pre-steady-state target cleavage rate (min^-1); auxiliary factor: 500 nM Ephydatia muelleri Gtsf1; guide: L1MC piRNA 5'p-UAACUAAAUACUAUGCAAGCUGUAGG; MIWI and MILI are mouse PIWI proteins and EfPiwi is from a freshwater sponge; tags in brackets are library labels; higher = faster piRNA-guided slicing of the target
Method in brief: as §1

[3] = auxiliary factor: 500 nM mouse GTSF1

Row | Sequence | pre-steady-state target cleavage rate [1, 3] | pre-steady-state target cleavage rate [2] | pre-steady-state target cleavage rate ([1]; auxiliary factor: none (no GTSF1))
1 | UCCUCCUUCAGCUUGCAUAGUAUUUACUUA | 0.132 ± 0.023 | 0.00514 ± 0.0032 | 
2 | UCCUCCUACAGCUUGCAAAGUAUUUUGUUA | 0.0808 ± 0.011 | 0.00453 ± 0.0028 | 
3 | UCCUGGUACAGCUUGCAUAGUAUUUUGAUA | 0.0966 ± 0.025 | 0.00381 ± 0.0026 | 
4 | UCCUGCUACAGCUUGCAAAGUAUUUACAAA | 0.0731 ± 0.018 | 0.00394 ± 0.0025 | 
5 | UCCUCCUACACCUUGCAUAGUAUUUACAAA | 0.127 ± 0.032 | 0.00304 ± 0.0025 | 
6 | UCCUGGAUGAGCUUGCAUAGUAUUUAAUUA | 0.0516 ± 0.014 | 0.00294 ± 0.0025 | 
7 | UCCUGGAACAGCUUGCAUAGUAAUUAGUAA | 0.108 ± 0.015 | 0.00418 ± 0.0019 | 
8 | UCCUGGAUGUGCAUGCAUAGUAUUUAGAUA | 0.146 ± 0.032 | 0.00317 ± 0.0024 | 
9 | UCCUGGAUCAGCAUCCAUAGUAUUUAGUUA | 0.103 ± 0.022 | 0.00269 ± 0.0023 | 
10 | UCCUGCUACAGCUUGCAUACUAUUUACUUA | 0.0359 ± 0.011 | 0.00325 ± 0.0023 | 
11 | UCCUGGAUCAGCUUGCUUAGUAUUUAGAAA | 0.0821 ± 0.019 | 0.00269 ± 0.0022 | 
12 | UCCUGGAACACCUUGCAUACUAUUUAGUUA | 0.0449 ± 0.0096 | 0.00273 ± 0.002 | 
13 | UCCUGGUACUGCUUGCAUAGUAUUUAGAAA | 0.0143 ± 0.0067 | 0.00409 ± 0.0019 | 
14 | UCCUGGAUGUCGAACCAUAGUAUUUAGGUA |  | < 0.0001 | < 0.0001
15 | UCCUGGAACAGCUUGCGAUAGUAUUUAGUUA | 0.00418 ± 0.0033 | 0.00523 ± 0.0018 | 
16 | UCCUGGUUGUGCUUGCAUAGUAUUUAGAAA | 0.0381 ± 0.013 | 0.00415 ± 0.0022 | 
17 | UCCUGCUACACCUUCCAUAGUAUUUAGUUA | 0.0271 ± 0.013 | 0.00334 ± 0.0022 | 
18 | UCCUGGAACAGCUUGCUAUAGUAUUUAGUUA | 0.028 ± 0.0077 | 0.00682 ± 0.0023 | 
19 | UCCUGCUACAGCUUGCAUAAGUAUUUAGUUA | 0.0171 ± 0.0064 | 0.00273 ± 0.0019 | 
20 | UCCUCCUAGUGCUUGCAUAGUAUUUAGUAA | 0.114 ± 0.019 | 0.00468 ± 0.002 | 
21 | UCCUGCUACAGCUUGCAGUAGUAUUUAGUUA | 0.00973 ± 0.0053 | 0.0051 ± 0.0024 | 
22 | UCCUCCUACAGCUUGCAUAGUUAUUAGAAA | 0.0109 ± 0.0053 | 0.00348 ± 0.0028 | 
23 | UCCUGGUACAGGUUGCAUAGAAUUUAGUUA | 0.0804 ± 0.021 | 0.00277 ± 0.0022 | 

Row | Sequence | pre-steady-state target cleavage rate [1, 3] | pre-steady-state target cleavage rate [2] | pre-steady-state target cleavage rate ([1]; auxiliary factor: none (no GTSF1))
24 | UCCUGGAUGUGCAAGCAUAGUAUUUAGAAA | 0.0135 ± 0.0052 | 0.00423 ± 0.0039 | 
25 | UCCUCCAACAGCUUGCAUAGUAUUUACUUA | 0.122 ± 0.022 | 0.00475 ± 0.0037 | 
26 | UCCUGCUACAUGCUUGCAUAGUAUUUAGUUA | 0.0998 ± 0.021 | 0.00438 ± 0.002 | 
27 | UCCUGGAUGAGCUUGCAUAGUAUUUAUUUA | 0.0843 ± 0.024 | 0.00435 ± 0.0029 | 
28 | UCCUGCUACAGCUUGCAUAGAAUUAAGUUA | 0.048 ± 0.012 | 0.00288 ± 0.0022 | 
29 | UCCUGGAUGUGCUUGCAUAGUAUUUAGAUUA | 0.0647 ± 0.016 | 0.00327 ± 0.0022 | 
30 | UCCUGCUACACCUUGCAUAGUAUUAAGUUA | 0.178 ± 0.034 | 0.00618 ± 0.0036 | 
31 | UCCUCCUACAGCUUGCAUACUAUUUUGUUA | 0.0272 ± 0.0077 | 0.00468 ± 0.0034 | 
32 | UCCUGGAUGAGCUUGCAUAGUAUAAAGUUA | 0.255 ± 0.047 | 0.00848 ± 0.0042 | 
33 | UCCUGGAUCUGCUUGCAUAGUAUUUAGAUA | 0.0934 ± 0.016 | 0.00401 ± 0.0022 | 
34 | UCCUGCUACAGCUUGCAUAGUAUUUAGUAUA | 0.292 ± 0.044 | 0.00675 ± 0.0019 | 
35 | UCCUGCUACAGCUUGCAUAGUAUAAUGAAA | 0.0499 ± 0.018 | 0.00473 ± 0.0032 | 
36 | UCCUCCUACACCUUGCAUAGUAUUUAGAUA | 0.161 ± 0.044 | 0.004 ± 0.0023 | 
37 | UCCUGGAACAGCUUGCAAUAGUAUUUAGUUA | 0.0492 ± 0.013 | 0.0183 ± 0.0054 | 
38 | UCCUGGAACAGCUUGCAUAGUAAAAAGUUA | 0.0663 ± 0.018 | 0.00324 ± 0.0027 | 
39 | UCCUGCUACAGCUUGCAUAGUAUUUUGAUA | 0.142 ± 0.037 | 0.00307 ± 0.0023 | 
40 | UCCUGCUACAGCUUGCAUAGUAUUUAGCUUA | 0.161 ± 0.037 | 0.00522 ± 0.0019 | 
41 | UCCUCCUACACCUUGCAUAGUAUUAAGUUA | 0.178 ± 0.036 | 0.00451 ± 0.0025 | 
42 | UCCUGGUACAGCUUGCAUAGUAUAUAGUAA | 0.173 ± 0.034 | 0.00335 ± 0.0022 | 
43 | UCCUGCAACAGCUUGCAUAGUAUUUAGAAA | 0.138 ± 0.026 | 0.00432 ± 0.0016 | 
44 | UCCUCCUACUGCUUGCAUAGUAUUUAGUAA | 0.126 ± 0.017 | 0.00527 ± 0.0023 | 
45 | UCCUGGAUCAGCUUGCAUAGUAAUUUGUUA | 0.114 ± 0.025 | 0.00366 ± 0.002 | 
